Experimental data: PubChem BioAssay AID1347156 (National Center for Advancing Translational Sciences (NCATS), 2019)
Results filed as inconclusive are left out. Active and inactive are the calls of the source. Calls come from the whole dose curve; as a rule, active = well fitted cell-killing curve with a large enough effect; inconclusive = small, poorly fitted or top-dose-only effect; inactive = flat fitted curve, though single readings scatter.

Test: DAPI mCherry counterscreen qHTS for Zika virus inhibitors; note: nearly all actives have a fitted effect of over 55% in size
Conditions: Vero cells, DAPI nuclear count cytotoxicity, imaging 48-72 h; series mostly up to 32.6 µM
From the text: Assay Submitters (PI): Avindra Nath, Ph.D., National Institute of Neurological Disorders and Stroke (NINDS), Bethesda, MD Radhakrishnan Padmanabhan, Ph.D., Georgetown University (GU), Washington D.C. Zika Virus causes congenital defects, including microcephaly and is associated with Guillain-Barre syndrome, eningoencephalitis and myelitis in infected adult. […] Using a target-based approach, we hope to establish a screening paradigm to uncover novel, cell-active NS2B-NS3 protease (Zika Virus) specific inhibitors from NCATS' collection of small molecules using qHTS. […] Four assay panel was created to identify potential Zika Virus inhibitors. Namely, (1) GU unlinked NS2B-NS3 AMC tagged protease qHTS, (2) GU unlinked NS2B-NS3 Rhodamine tagged protease qHTS, (3) NINDS linked NS2B-NS3 AMC tagged protease qHTS, (4) NINDS linked NS2B-NS3 Rhodamine tagged protease qHTS. Active compounds were re-acquired and re-screened to confirm inhibition. Inhibitors were further screened against various confirmatory and counterscreens in dose response format. […] A DAPI (mCherry counterscreen) which determine Vero cell cytotoxicity was used to exclude false positive compounds. […] Early Translation Branch (ETB) National Center for Advancing Translational Sciences (NCATS), Rockville, MD National Institute of Health (NIH), Bethesda, Maryland
384 well ZIKV-mCherry & mCherry DAPI counterscreen: We have developed a new orthogonal imaging assay in 384-well plate format, which uses recombinant virus ZIKV-mCherry in Vero cells. Briefly, 30 microL of Vero cells derived from a green monkey cell line, were dispensed by Multidrop Dispenser into a clear solid bottom black 384 well plate (ultracarrier, Perkin Elmer LifeSciences) at a concentration of 5,000 cells per well. The plate was incubated overnight in a CO2 incubator at 37 degrees C. Compounds were delivered as a 126 nL DMSO solution by Kalypsys pintool transfer. Following compound transfer, 10 microL of ZIKV-mCherry was added at an MOI of 1 and incubated in a CO2 incubator for 48-72 hrs at 37 degrees C. After sufficient incubation of infected cells in test plates, 8 microL of 32% PFA was dispensed into assay plates to fix cells and incubated for 20 min at room temperature. Plates were washed 3 times with PBS using BioTek EL406 microplate washer/dispenser. After washing, 30 microL of PBS with 0.01% TX-100 containing Hoechst dye was dispensed into the each well of the plates for nuclear staining. 384-well plates were imaged on an automated, widefield high content imager (INCell 2200, GE Healthcare) using a 10x/0.45 NA lens and standard DAPI (nuclear stain) and mCherry (cy5) excitation and emission filters. The TIFFs were quantitated using the canned Multi Target Analysis protocol (GE Investigator Workstation software v3.7.2). Briefly, nuclei from the DAPI channel were identified using top hat segmentation and a sensitivity setting of 96 and minimum size area of 35 microm2. A recombinant Zika viral infection was monitored in the Cy5 channel (cells) using a 2 microm collar dilation from the nuclear bitmap. mCherry objects with an average nuclear RFU intensity above 450 (3 stdev above mean negative control wells) were considered "mcherry positive" and data was analyzed by percent infection rate.
% is set by controls: 0 for no effect and ±100 for the full control effect; potency is the fitted concentration of half-maximal effect.

| Compound | Potency |
| --- | --- |
| N[C@@H](Cc1ccc(Oc2cc(I)c(O)c(I)c2)c(I)c1)C(=O)O | inactive |
| CNc1ccc2oc(C[C@@H]3OC4(CC[C@@H]3C)O[C@H]([C@@H](C)C(=O)c3ccc[nH]3)[C@H](C)C[C@H]4C)nc2c1C(=O)O (stereo partly drawn) | 1 µM (active) |
| O=C1C(I)=CC(=C(c2cc(I)c(O)c(I)c2)c2ccccc2C(=O)O)C=C1I | 25.1 µM (active) |
| O=c1oc2ccccc2c(O)c1C(CC(O)c1ccc(-c2ccc(Br)cc2)cc1)c1ccccc1 (stereo not drawn) | 15.8 µM (active) |
| C[C@H]1[C@H]2Cc3ccc(O)cc3[C@]1(C)CCN2CCc1ccccc1 | 22.4 µM (active) |
| O=C(O)c1cc(Oc2ccc(C(F)(F)F)cc2Cl)ccc1[N+](=O)[O-] | inactive |
| O=C1OC(c2ccc(O)c(S(=O)(=O)O)c2)(c2ccc(O)c(S(=O)(=O)O)c2)c2c(Br)c(Br)c(Br)c(Br)c21 | inactive |
| CC(C)=CCC[C@]1(C)C=Cc2c(O)c3c(c(CC=C(C)C)c2O1)O[C@]12C(=C[C@@H]4CC1C(C)(C)O[C@@]2(C/C=C(/C)C(=O)O)C4=O)C3=O | 1.12 µM [infected with Zika reporter virus, MOI 1] (active) |
| Cc1cc(SCc2sc(-c3ccc(C(F)(F)F)c(F)c3)nc2C)ccc1OCC(=O)O | 14.1 µM (active) |
| O=c1c(C2CC(c3ccc(-c4ccc(Br)cc4)cc3)Cc3ccccc32)c(O)sc2ccccc12 (stereo not drawn) | 8.91 µM (active) |
| CC(=O)c1c(O)c(C)c(O)c(Cc2c(O)c3c(c(C(=O)/C=C/c4ccccc4)c2O)OC(C)(C)C=C3)c1O | 14.1 µM (active) |
| O=C(O)C(=O)c1cn(Cc2ccccc2)c2ccc(-c3ccc(OC(F)(F)F)cc3)cc12 | 28.2 µM (active) |
| CC1=C(O)C(=O)C=C2C1=CC=C1[C@@]2(C)CC[C@@]2(C)[C@@H]3C[C@](C)(C(=O)O)CC[C@]3(C)CC[C@]12C | 1.12 µM (active) |
| CC(C)=CCCC1(C)C=Cc2c(O)c3c(c(CC=C(C)C)c2O1)OC12C(=CC4CC1C(C)(C)OC2(C/C=C(/C)C(=O)O)C4O)C3=O (stereo not drawn) | 3.16 µM (active) |
| CN(C)[C@@H]1C(=O)C(C(N)=O)=C(O)[C@@]2(O)C(=O)C3=C(O)c4c(O)cccc4[C@@](C)(O)[C@H]3[C@H](O)[C@@H]12 | inactive |
| O=c1c(O)c(-c2ccc(O)c(O)c2)oc2c(O)c(O)cc(O)c12 | inactive |
| O=C(Nc1ccc(Br)cc1)c1cc(Br)cc(Br)c1O | 8.91 µM (active) |
| CCCCCOc1cc2c(cc1-c1cc(/C=C/C(=O)O)ccc1O)C(C)(C)CCC2(C)C | 15.8 µM (active) |
